Format in all cases: functional
In test [1] the target is Solute carrier family 2, facilitated glucose transporter member 1 (Homo sapiens) (UniProt P11166). The test is described as follows: ST_JUDE_LEISH: Cytotoxicity at 2uM final concentration against transgenic Leishmania Mexicana promastigotes LmGLUT1 that are glucose transport deficient and complemented with the human glucose transporter GLUT1. Activity is measured by DNA content using SYBR green in vitro.

In test [2] the target is Hexose transporter 1 (Plasmodium falciparum) (UniProt O97467). Nature of the test: ST_JUDE_LEISH: Cytotoxicity at 2uM final concentration against transgenic Leishmania Mexicana promastigotes LmPfHT that are glucose transport deficient and complemented with the Plasmodium falciparum hexose transporter. Activity is measured by DNA content using SYBR green in vitro.
Test [3] concerns the target Glucose transporter (Leishmania mexicana) (UniProt O61059). Nature of the test: ST_JUDE_LEISH: Cytotoxicity at 2uM final concentration against transgenic Leishmania Mexicana promastigotes LmGT2 that are glucose transport deficient and complemented with the L. Mexicana glucose transporter 2. Activity is measured by DNA content using SYBR green in vitro.

The inhibition is the change of the read-out against control, counted positive when it falls.

Solute carrier family 2, facilitated glucose transporter member 1 (Homo sapiens), sequence (P11166 whole entry): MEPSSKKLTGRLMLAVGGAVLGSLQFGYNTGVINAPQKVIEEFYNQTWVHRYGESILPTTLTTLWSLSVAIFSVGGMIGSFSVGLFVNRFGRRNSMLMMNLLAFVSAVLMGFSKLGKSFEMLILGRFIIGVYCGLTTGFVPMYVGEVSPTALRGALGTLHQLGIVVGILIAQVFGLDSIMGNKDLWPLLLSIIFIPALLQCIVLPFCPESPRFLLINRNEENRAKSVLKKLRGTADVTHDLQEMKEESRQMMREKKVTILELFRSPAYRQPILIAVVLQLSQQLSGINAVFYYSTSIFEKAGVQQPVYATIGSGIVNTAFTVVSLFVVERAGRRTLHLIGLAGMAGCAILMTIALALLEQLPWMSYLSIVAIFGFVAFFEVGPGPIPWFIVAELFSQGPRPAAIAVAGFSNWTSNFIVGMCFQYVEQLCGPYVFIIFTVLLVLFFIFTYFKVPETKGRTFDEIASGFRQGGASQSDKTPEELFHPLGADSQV

As for `CC(C)n1c(C(C)(C)C)cc2c3c(N)nc(N)nc3ccc21`, the inhibition in test [1] is 52.7%; in test [2], 62.4%; in test [3], 44.4%.
Turning to `Cc1[nH]c(C)c(-c2ccc(OCc3ccc(OC(F)(F)F)cc3)nc2)c(=O)c1Cl`, the inhibition was 13.3% in test [1], 15.2% in test [2] and 11.2% in test [3].
For `O=C(C1CCCC1)N1CCOC(CCN2CCC(c3ccccc3)CC2)(c2ccc(Cl)c(Cl)c2)C1` (stereo not given) the same measures were 11.9%, 11.5% and 11.7%.
For `O=S(=O)(Nc1ccc2nccc(N3CCNCC3)c2c1)c1ccc2c(Cl)cccc2c1` the same measures were 0.28%, -0.67% and -0.37%.
For `CCCCCCc1cnc2nc(N)nc(N)c2c1C` the same measures were 10.8%, 10% and 10.3%.
For the molecule `COc1ccc2c(CCNc3nc(SC)ncc3C(=O)NCCc3ccc(F)cc3)c[nH]c2c1`, the inhibition was 2.09% in test [1], 0.58% in test [2] and 1.11% in test [3].
For the molecule `COc1ccc(O)c(C(=O)c2cnc3c(c2)c(-c2ccc(F)cc2)c(C#N)c(=O)n3C)c1`, the figures for the inhibition in test [1], in test [2] and in test [3] were 8.74%, 6.89% and 4.94%, respectively.
For `N=C(N)c1ccc2[nH]c(SCc3ccccc3)nc2c1`, in that order: 1.18%, 1.38% and 0.24%.
Regarding `COc1ccc(CCNC(=O)c2ccccc2O)cc1-c1ccc(C(C)(C)C)cc1`, the inhibition in test [1] is 4.03%; in test [2], 2.33%; in test [3] it was 3.39%.
With `Cc1nn(CC(C)C)c2sc(C(=O)Nc3nc(-c4ccccn4)cs3)cc12`, the inhibition in test [1] was 3.49%; in test [2] it was 3.41%; in test [3], 2.33%.
`CCOC(=O)c1ccc2[nH]c(-c3ccc(C(=O)NC4CCN(Cc5ccccc5)CC4)s3)nc2c1`: the inhibition was 4.45% in test [1], 4.85% in test [2] and 0.16% in test [3].
For `C/C=C/C=C/C1=NCCc2cc(OCCC)ccc21` the same measures were 71.8%, 74.1% and 17.7%.
For `CCOC(=O)c1ccc(NC(=O)Nc2cccc(-c3cccc(-c4nc5cccc(C)c5[nH]4)c3)c2)cc1` the same measures were 2.35%, 3.22% and 1.01%.
For `C=CCc1ccccc1OCC(O)CN(C1CCCCC1)C1CCCCC1` (stereo not given), in that order: -1.79%, -2.31% and 5.77%.
With `N#CN1CC[C@H](CS(=O)(=O)c2cccc(Br)c2)C1`, the figures for the inhibition in test [1], in test [2] and in test [3] were 6.21%, 4.67% and 2.05%, respectively.
On to `CN(Cc1cccc(O)c1)C1CCN(c2cc(NC(=O)c3cccc(F)c3)ccn2)CC1`, for which the values for the inhibition in test [1], in test [2] and in test [3] were 0.01%, 1.18% and 1.33%, respectively.
For `N#Cc1ccc(-c2nc3c(N4CCCC4)cccc3n2CCNCc2ccccc2)cc1` the same measures were 12.3%, 11% and 11.8%.
Regarding `c1cc(CNCCc2ccncc2)cc(-c2csc(-c3nc4ccccc4[nH]3)c2)c1`, the inhibition in test [1] was 0.51%; in test [2] it was -1.59%; in test [3], 1.05%.
For `CN(C)c1ccc(-c2nnc(Sc3ccc(C#N)c([N+](=O)[O-])c3)n2Cc2ccco2)cc1`, in that order: 3.82%, 2.83% and 0.63%.
For `CC(C)c1ncc(-c2ccncc2)c(C2CCC(CNC(=O)c3ccncc3)CC2)n1` (stereo not given), in that order: 3.67%, -0.19% and 1.87%.
For `CC(C)(C)C(=O)Nc1ccccc1Oc1ccc(Cl)cc1` the same measures were 5.77%, 4.21% and 5.27%.
As for `COc1ccc2c(N/N=C/c3ccccc3[N+](=O)[O-])cc(C)nc2c1`, the inhibition was 3.18% in test [1], 2.75% in test [2] and 2.99% in test [3].
Turning to `CC(C)(C)c1ccc(NC(=O)c2ccc(CN3CCCN(Cc4cccc(C#N)c4)CC3)cc2)cc1`, the inhibition in test [1] stood at 6.54%; in test [2], 7.31%; in test [3], 4.99%.
For `COc1ccc(CCCCN2C(=O)C(c3ccccc3)(c3ccccc3)N=C2N)cc1`, in that order: 3.36%, 4.05% and 0.32%.
For `CCSc1ccccc1CON1C(=N)N=C(N)NC1(C)C` the same measures were 15.4%, 19.1% and 18.7%.
For `CNc1ccc(CNCc2cccc(-c3ccc(-c4nc5cccc(C)c5[nH]4)s3)c2)cc1` the same measures were 8.15%, 5% and 6.79%.
For `CO/C(=C\C=C\c1cc2cc(Cl)c(Cl)cc2[nH]1)C(=O)NCCCN1CCN(c2ccncc2)CC1`, the inhibition in test [1] worked out at 4.85%; in test [2], 3.18%; in test [3], 3.48%.
In the case of `O=C(/C=C/c1ccc(Cl)c(Cl)c1)NCCCCCN1CCN(C(=O)Nc2ccc(OC(F)F)cc2)CC1`, the inhibition in test [1] is 2.15%; in test [2], 1.76%; in test [3], -2.1%.
For `Cc1ccc(CNC(=N)NC(=O)c2nc(Cl)c(NCc3ccc(Cl)cc3)nc2N)c(C)c1`, in that order: -0.6%, 0.67% and 1.11%.
For `Cn1nc(-c2ccccc2F)c2cc(C(=O)Nc3cccnc3)sc21` the same measures were 3.76%, 2.08% and 2.9%.
With `O=C(Nc1cccc(-c2ccc(-c3nc4ccccc4[nH]3)s2)c1)c1ccncc1`, the inhibition stood at 1.95% in test [1], 9.91% in test [2] and 3.84% in test [3].
For `CNC(=O)NC1=NC(C)(C)N(OCc2ccc(Cl)c(Cl)c2)C(NC(=O)NC)=N1`, the inhibition in test [1] came out at 1.27%; in test [2], 0.11%; in test [3], 0.39%.
`O=C(c1ccc(Cl)cc1)C1CCN(CCCOc2ccc3c(c2)CCNCC3)CC1`: the inhibition in test [1] stood at 1.04%; in test [2] it was 4.76%; in test [3], 0.17%.
On to `CCN1CCC(N2CCC(C(=O)Nc3cccc(-c4cccc(Cl)c4)c3)CC2)CC1`, for which the results for the inhibition in test [1], in test [2] and in test [3] were 0.8%, -1.24% and 2.7%, respectively.
`CC(C)c1ccc(CN2CCCCC(NC(=O)c3cc(-c4ccccc4F)cs3)C2)cc1` (stereo not given): the inhibition amounted to 8.71% in test [1], 8.1% in test [2] and 11.2% in test [3].

The values above are taken from ChEMBL document CHEMBL3433997, “St. Jude Leishmania screening dataset” (2016).
